This is an account of results in PubChem BioAssay AID1851 (National Center for Advancing Translational Sciences (NCATS), 2009).

As usually defined, the AC50 is the concentration at which the activity in the assay is half-maximal.

“And” between values parts separate entries of the source, which are not always exact repeats. Equal values may be shown once. Among all 16,000 compounds or so, about 5,700 (36%) were called active. Not shown: some 24% with an inconclusive outcome. Some of the results follow. Values without a mark were called inactive. The call rests on the fitted dose curve; in most records, active means well fitted curve in the direction sought with a large enough effect; inconclusive means small, poorly fitted or top-dose-only effect, or effect the other way; inactive means no such curve, though single readings can be large or run the other way.
On the % scale 0 is the no-effect control and ±100 the full control effect.

The experiment deals with Cytochrome P450 1A2 (Homo sapiens) (UniProt P05177). Put plainly: Cytochrome panel assay with activity outcomes. The conditions noted are these: recombinant CYP, pro-luciferin dealkylation, luminescence, p450-cyp1a2; series mostly up to 57.1 µM; activity, negative = inhibition: at the top concentration.
Sequence of Cytochrome P450 1A2 (Homo sapiens) (P05177 whole entry, looked up): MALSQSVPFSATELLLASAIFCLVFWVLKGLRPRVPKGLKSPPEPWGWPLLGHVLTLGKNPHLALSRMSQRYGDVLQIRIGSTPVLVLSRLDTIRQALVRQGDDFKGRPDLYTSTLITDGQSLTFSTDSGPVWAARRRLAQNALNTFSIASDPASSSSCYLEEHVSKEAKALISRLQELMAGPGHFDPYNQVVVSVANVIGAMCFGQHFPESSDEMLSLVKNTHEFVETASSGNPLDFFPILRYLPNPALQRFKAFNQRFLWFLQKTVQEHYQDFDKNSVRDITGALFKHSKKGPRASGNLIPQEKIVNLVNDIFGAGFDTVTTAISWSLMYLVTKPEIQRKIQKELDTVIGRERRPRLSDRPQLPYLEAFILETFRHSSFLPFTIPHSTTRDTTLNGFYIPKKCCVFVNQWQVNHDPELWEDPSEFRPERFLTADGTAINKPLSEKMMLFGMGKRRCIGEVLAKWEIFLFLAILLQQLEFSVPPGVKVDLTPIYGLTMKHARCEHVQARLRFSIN
Take `NC(=O)CCCC1=NS(=O)(=O)c2ccccc2N1`: the “activity, negative = inhibition” value was 8.32%. On the same count and under the same terms, the result for `CC(C)(C)C(=O)OCOC(=O)[C@@H]1N2C(=O)[C@@H](NC(=O)[C@H](N)c3ccccc3)[C@H]2SC1(C)C` reads -6.18% [at 25.6 µM]. As for `COc1ccc(NC(=O)CSc2nncn2C)c([N+](=O)[O-])c1`, the AC50 is 11.2 µM (active). Regarding `CC1CCCN(C/C=C/c2ccccc2[N+](=O)[O-])C1` (configuration not stated), the concentration at half-maximal activity (AC50) is 14.1 µM (active).

Regarding `Cc1cc2ccccn2c1C(=O)c1nc(N2CCOCC2)ncc1Cl`, the AC50 is 15.8 µM (active). On the same count and under the same terms, the result for `O=C(Nc1ccccc1)[C@@]12C[C@@H]1/C(=N/O)c1ccccc1O2` reads 2.51 µM (active). With `COc1cccc([C@@H]2Oc3ccc(OC)cc3/C(=N/O[C@@H](C)c3cn([C@H]4COC[C@H]4O)nn3)[C@@H]2O)c1`, the activity, negative = inhibition is 8.26% [at 11.4 µM]. In the case of `COCCn1c(=O)c(-c2cccc(F)c2)nc2cncnc21`, the AC50 is 2 µM (active). Take `O=C(c1csnn1)N1CCC2(CC1)CN(Cc1cc(C(F)(F)F)cc(C(F)(F)F)c1)C2`: the “activity, negative = inhibition” value is 5.18%. Turning to `COCCNC(=O)Cn1cnc2ccc(S(=O)(=O)N3CCC(C)CC3)cc2c1=O`, the “activity, negative = inhibition” value was -6.54%. Same read-out and setting: then `O=C(CCN1C(=O)C2C3C=CC(C3)C2C1=O)Nc1c(F)cccc1F` (configuration not stated), with 2.98%.

Regarding `COc1ccc(CNc2ncncc2-c2ccc(N(C)C)cc2)c(OC)c1`, the half-maximal activity concentration (AC50) was 0.631 µM (active).

As to `CC(=O)NC1=NN(c2ccccc2)C(=O)C1`, the “activity, negative = inhibition” value is -12.4%. On to `CN(C)c1ncc2nc(-c3ccccc3)c(=O)n(CCc3ccccc3)c2n1`, for which the AC50 is 20 µM (active). On the same count and under the same terms, then `NNc1nncc2ccccc12`, with 1 µM (active); and `CSc1nc2ccccc2cc1/C=C(\C#N)c1ccccc1`, with 2.82 µM (active). In the case of `CCOc1cc(CNc2ccc(OC)cc2)cc(Br)c1OCC(=O)NC(C)(C)C`, the concentration at half-maximal activity (AC50) was 11.2 µM (active). Still for that read-out and setting: the result for `Cc1cccc(CNc2nc(-c3cccnc3)nc3ccccc23)c1` reads 0.631 µM (active).

`O=c1c(-c2ccc(F)c(F)c2)nc2cncnc2n1Cc1ccccc1Cl`: the AC50 is 5.01 µM (active).

Take `Cc1cc(NC(=O)CSc2nnc(-c3ccccc3)n2Cc2ccco2)no1`: the “activity, negative = inhibition” value is -10.2%. With `Cc1cc(C=O)c(C)n1-c1ccc(NC2CCCC2)c([N+](=O)[O-])c1`, the AC50 is 0.447 µM (active).

Regarding `C[N+](C)(N)CCC[N+](C)(C)N`, the activity, negative = inhibition was -12% [at 11.4 µM]. For the compound `COC(=O)N1CCC2(CC1)CCN(c1ccccc1)CC2`, the “activity, negative = inhibition” value is -2.85%.

`COC(=O)C(Cc1ccc(OC(=O)c2ccc(C(F)(F)F)cc2)cc1)N1Cc2ccccc2C1=O` (configuration not stated): the “activity, negative = inhibition” value is -9.91%. The same measure, in the same setting: the result for `CCOC(=O)C(=CNCC(=O)O)C(=O)OCC` reads 12.3%. For the compound `O=C(Oc1ccc2ccccc2c1Br)N1CCCCCC1`, the AC50 was 4.47 µM (active).

Turning to `C[C@H](NC[C@H](O)CP(=O)(O)CC1CCCCC1)c1ccc(Cl)c(Cl)c1`, the AC50 was 39.8 µM (active). On the same count and under the same terms, then `COc1ccc(Oc2ncc3nc(C)c(=O)n(C[C@H]4CCCO4)c3n2)cc1`, with 12.6 µM (active); and `CCOC(=O)c1c2c(n3ccccc13)C(=O)c1ccccc1C2=O`, with 0.1 µM (active). Regarding `CN(C)[C@H]1C(=O)C(C(=O)NCN2CCCC2)=C(O)[C@]2(O)C(=O)C3=C(O)c4c(O)cccc4[C@@](C)(O)[C@H]3C[C@@H]12`, the activity, negative = inhibition was -13.9% [at 25.6 µM].

In the case of `COc1cccc([C@@H]2Oc3ccc(OC)cc3/C(=N/O[C@@H](C)CN3CCCCc4nc(C)c(C)cc43)[C@@H]2O)c1`, the activity, negative = inhibition was -8.62% [at 11.4 µM]. Turning to `[O-][N+](CCO)(CCO)c1ncnc2nc[nH]c12`, the activity, negative = inhibition is -5.88% [at 11.4 µM]. For the compound `Cc1ccc(S(=O)(=O)N[C@H]2COC(=O)[C@H](C)COC(=O)[C@H](C)NC(=O)C/C=C\[C@H]2C)cc1`, the “activity, negative = inhibition” value was 4.67% [at 11.4 µM]. Same read-out and setting: then `O=C(NCC1CCCO1)c1onc(CSc2ccccc2F)c1C(=O)O` (configuration not stated), with 13.9%. In the case of `C#CCSc1nnc(-c2cc3c(C(F)(F)F)nn(C)c3s2)n1C`, the AC50 is 1.12 µM (active).

Regarding `COc1ccc(NC(=O)N2CC3(CCN(C(=O)c4cccn4C)CC3)C2)cc1`, the “activity, negative = inhibition” value is -1.16%.

Consider `CC(C)n1nnnc1-c1cc(Cl)cc(Cl)c1`, for which the AC50 was 8.91 µM (active). As to `CN(C(=O)CN(CCO)CC(=O)N(C)C(C)(C)Cc1ccccc1)C(C)(C)Cc1ccccc1`, the AC50 result is “inactive”. On the same count and under the same terms, the result for `NNCCc1ccccc1` reads 3.16 µM (active) and 1 µM (active). Regarding `COc1cc(/C=C(\C#N)C(=O)NCC2CCCO2)c([N+](=O)[O-])cc1OC` (configuration not stated), the AC50 was 4.47 µM (active). On the same count and under the same terms, the result for `O=C(Nc1ccc2c(c1)OCCO2)c1cc2sccc2n1Cc1ccc(F)cc1` reads 4.47 µM (active); that for `O=C(Nc1ccc2nc(-c3ccc(Br)o3)[nH]c2c1)c1ccco1`, 3.55 µM (active).

For `CCC(NC(=O)c1ccccc1NC(=O)c1ccco1)C(=O)NC1CCCCC1` (configuration not stated), the “activity, negative = inhibition” value is -16.4%. As to `O=c1c(-c2cccc(Cl)c2)nc2cncnc2n1Cc1ccccc1Cl`, the AC50 was 2 µM (active). On the same count and under the same terms, the result for `CCOC(=O)C(C(=O)NCc1ccc(C)cc1)c1ncc(C(F)(F)F)cc1Cl` (configuration not stated) reads 10 µM (active). Regarding `CC(C)CN1CC[C@@]2(CCCN(C(=O)c3cnccn3)C2)C1`, the “activity, negative = inhibition” value is -15.1%. On to `Cc1ccccc1N=C(N)Nc1ccccc1C`, for which the “activity, negative = inhibition” value is -9.83%.
